Results taken from PubChem BioAssay (EPA / NIEHS).
Active and inactive are the calls of the source. How the source made its calls: active means hit-call score of the fitted dose curve at least 0.9, where 1 is the maximum; inactive means score below 0.9.

Legend:
[1] = BSK_hDFCGF_SRB: Viability Assessment in the BioMAP Diversity Plus: hDFCGF Assay (AID 2283061); settings: primary human foreskin fibroblasts;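 further: cells exposed to compound for 24 h before the read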
In short: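 Human foreskin fibroblasts in 96-well plates were treated 24 h. Total protein was measured by 0.1% SRB staining after 10% TCA fixation, read at 560 nm. Data were fitted bidirectionally against DMSO.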

[2] = read-out: Monokine induced gamma interferon (MIG), CXCL9 (gene 4283); test: BSK_hDFCGF_MIG: BioMAP Diversity Plus: hDFCGF Assay for Monokine induced gamma interferon (MIG) Biomarker Activity (AID 2283063); settings: primary human foreskin fibroblasts; actives raise or lower the signal
In short: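 MIG/CXCL9 measured by ELISA 24 h after dosing primary human skin fibroblasts. Activity fitted in both directions against DMSO controls. Cytotoxicity was checked in parallel cultures by SRB staining read at 560 nm.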

[3] = read-out: Matrix Metallopeptidase 1 (MMP1), MMP1 (gene 4312); test: BSK_hDFCGF_MMP1: BioMAP Diversity Plus: hDFCGF Assay for Matrix Metallopeptidase 1 (MMP1) Biomarker Activity (AID 2283064); settings: primary human foreskin fibroblasts; actives raise or lower the signal
In short: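 ELISA read-out of MMP1 from human foreskin fibroblasts (primary skin cells), 24 h post-dose. Gain or loss of signal was fitted bidirectionally versus DMSO negative control; cytotoxicity was checked by SRB in parallel cultures.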

[4] = read-out: Vascular cell adhesion molecule 1 (VCAM1), VCAM1 (gene 7412); test: BSK_hDFCGF_VCAM1: BioMAP Diversity Plus: hDFCGF Assay for Vascular cell adhesion molecule 1 (VCAM1) Biomarker Activity (AID 2283065); settings: primary human foreskin fibroblasts; actives raise or lower the signal;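 on AC50: VCAM-1 protein level quantified by ELISA after 24 h chemical exposure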
In short: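 Human foreskin fibroblast primary cells dosed with chemical, VCAM-1 measured by ELISA at 24 h. Bidirectional curve fitting relative to DMSO as negative control/baseline.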

[5] = read-out: Plasminogen activator inhibitor-1 (PAI1), SERPINE1 (gene 5054); test: BSK_hDFCGF_PAI1: BioMAP Diversity Plus: hDFCGF Assay for Plasminogen activator inhibitor-1 (PAI1) Biomarker Activity (AID 2283066); settings: primary human foreskin fibroblasts; actives raise or lower the signal
In short: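 Human skin fibroblast cultures receive chemical for 24 h before PAI-1 is measured by ELISA; signal changes are fitted bidirectionally against DMSO-treated wells.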

[6] = read-out: Intercellular Adhesion Molecule 1 (ICAM1), ICAM1 (gene 3383); test: BSK_KF3CT_ICAM1: BioMAP Diversity Plus: KF3CT Assay for Intercellular Adhesion Molecule 1 (ICAM1) Biomarker Activity (AID 2283067); settings: primary human keratinocytes with fibroblasts; actives raise or lower the signal
In short: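 Human keratinocyte–foreskin fibroblast co-culture was treated for 24 h. Cell-surface ICAM-1 was quantified by ELISA, fitted bidirectionally relative to DMSO. Cytotoxicity was checked in parallel cultures by SRB total-protein staining.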

[7] = read-out: Interferon-gamma inducible Protein 10 (IP10), CXCL10 (gene 3627); test: BSK_KF3CT_IP10: BioMAP Diversity Plus: KF3CT Assay for Interferon-gamma inducible Protein 10 (IP10) Biomarker Activity (AID 2283068); settings: primary human keratinocytes with fibroblasts; actives raise or lower the signal
In short: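 Signal is secreted/surface IP-10 by ELISA in a human primary skin co-culture of keratinocytes and foreskin fibroblasts, taken 24 h post-dosing; DMSO served as negative control.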

[8] = BSK_KF3CT_SRB: Viability Assessment in the BioMAP Diversity Plus: KF3CT Assay (AID 2283069); settings: primary human keratinocytes with fibroblasts;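 further: total protein by sulforhodamine B staining as a cytotoxicity measure; read 24 h after compound addition; fitted for both signal gain and loss against DMSO baseline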
In short: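 SRB read-out at 560 nm (0.1% stain, TCA-fixed cells) gauges overt cytotoxicity in a human skin keratinocyte–fibroblast co-culture 24 h post-dosing. Signal change was fitted bidirectionally relative to DMSO control.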

[9] = read-out: Interleukin-1 alpha (IL1a), IL1A (gene 3552); test: BSK_KF3CT_IL1a: BioMAP Diversity Plus: KF3CT Assay for Interleukin-1 alpha (IL1a) Biomarker Activity (AID 2283070); settings: primary human keratinocytes with fibroblasts; actives raise or lower the signal
In short: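 Primary skin co-culture (keratinocytes, foreskin fibroblasts), 24 h exposure; ELISA for IL-1a; bidirectional curve fit vs DMSO.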

[10] = read-out: TIMP metallopeptidase inhibitor 1 (TIMP1), TIMP1 (gene 7076); test: BSK_hDFCGF_TIMP1: BioMAP Diversity Plus: hDFCGF Assay for TIMP metallopeptidase inhibitor 1 (TIMP1) Biomarker Activity (AID 2283062); settings: primary human foreskin fibroblasts; actives raise or lower the signal
In short: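 Human foreskin fibroblast primary cultures dosed for 24 h; secreted/surface TIMP-1 quantified by ELISA. Bidirectional curve fitting against DMSO baseline; cytotoxicity tracked in parallel cultures by SRB total-protein staining.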

Measured: AC50

C=CCc1ccc2c(c1)OCO2
inactive: [1] | [2] | [3] | [4] | [5] | [6] | [7] | [8] | [9]

CCCCCCCCCCCCCN1CC(C)OC(C)C1 (centres undefined)
inactive: [1] | [10] | [3] | [4] | [5] | [6] | [7] | [8] | [9]

Nc1ccc(N=Nc2ccccc2)cc1
inactive: [1] | [10] | [3] | [5] | [6] | [7] | [8] | [9]
active: [4] 20 µM

CN(C)C(=O)Nc1ccc(Cl)cc1
inactive: [1] | [10] | [3] | [4] | [5] | [6] | [7] | [8] | [9]

CCCCCCCCn1sccc1=O
active: [1] 1.73 µM | [10] 2.09 µM | [3] 1.43 µM | [4] 1.09 µM | [5] 1.4 µM | [6] 9.79 µM | [7] 8.03 µM | [8] 6.74 µM | [9] 9.05 µM

Clc1ccccc1Cl
inactive: [1] | [2] | [3] | [4] | [5] | [6] | [7] | [8]

CC(C)(O)c1cnn2c(-c3ccc(F)c(-c4c(F)cccc4C#N)c3)cnc2n1
active: [3] 6.43 µM | [7] 23.2 µM | [8] 33.2 µM
inactive: [1] | [10] | [4] | [5] | [6] | [9]

COP(=S)(OC)SCN1C(=O)c2ccccc2C1=O
inactive: [1] | [2] | [3] | [4] | [5] | [6] | [7] | [8] | [9]

c1ccc2c(c1)-c1cccc3cccc-2c13
inactive: [1] | [10] | [3] | [4] | [5] | [6] | [7] | [8] | [9]

ClC1=C(Cl)C2(Cl)C3C(Cl)C=CC3C1(Cl)C2(Cl)Cl (centres undefined)
active: [1] 11.2 µM | [2] 10.6 µM | [3] 13.4 µM | [4] 8.26 µM | [5] 9.78 µM | [6] 30.2 µM | [7] 15.3 µM | [8] 28.6 µM | [9] 27.3 µM

Cc1ccc(N)cc1
inactive: [1] | [10] | [3] | [4] | [5] | [6] | [7] | [8] | [9]

Clc1ccc(C(c2ccc(Cl)cc2)C(Cl)Cl)cc1
active: [1] 9.91 µM | [2] 11.8 µM | [3] 10.8 µM | [4] 9.19 µM | [5] 7.29 µM | [6] 15.5 µM | [7] 13.9 µM | [8] 12.8 µM | [9] 13.8 µM

Nc1cc(Cl)cc(C(=O)O)c1Cl
inactive: [1] | [10] | [3] | [4] | [5] | [6] | [7] | [8] | [9]

Cc1cc(N=Nc2ccccc2C)ccc1N
inactive: [3]
active: [1] 34.5 µM | [2] 33.4 µM | [4] 23.5 µM | [5] 32.1 µM | [6] 31.8 µM | [7] 33.7 µM | [8] 29.9 µM | [9] 37.9 µM

CCCCCOC(=O)c1ccccc1C(=O)OCCCCC
inactive: [1] | [2] | [3] | [5] | [6] | [7] | [8] | [9]
active: [4] 4.45 µM

Oc1ccccc1Cl
inactive: [1] | [10] | [3] | [4] | [5] | [6] | [7] | [8] | [9]

Clc1ccc(Cl)c(Cl)c1
inactive: [1] | [3] | [4] | [5] | [6] | [7] | [8] | [9]

O=C(N[C@H](c1ccccc1)[C@@H]1CN2CCC1CC2)c1c(Cl)ccc(C(F)(F)F)c1Cl
active: [6] 49.6 µM | [7] 49 µM | [8] 44.6 µM | [9] 47.9 µM
inactive: [1] | [3] | [4] | [5]

CC(C)(OOC(C)(C)c1ccccc1)c1ccccc1
active: [1] 29.1 µM | [2] 20 µM | [3] 38.1 µM | [4] 28.8 µM | [5] 15.4 µM
inactive: [6] | [7] | [8] | [9]

ClC1=C(Cl)[C@]2(Cl)[C@H]3[C@H]([C@@H]4C=C[C@H]3C4)[C@@]1(Cl)C2(Cl)Cl
active: [1] 10.3 µM | [3] 29.9 µM | [4] 10.1 µM | [5] 10.7 µM | [6] 15.5 µM | [7] 14.5 µM | [8] 30.6 µM

CCOc1cccc(C2(N3CCN(c4ccccc4)CC3)CCC(C)CC2)c1 (centres undefined)
inactive: [1] | [2] | [3] | [4] | [5] | [6] | [7] | [8] | [9]
